ROC1-CUL1 inh = inhibitors of human ROC1-CUL1 ubiquitin ligase activity. E3 ubiquitin-protein ligase RBX1 (Homo sapiens) + Cullin-1 (Homo sapiens), P62877+Q13616. in vitro K48 di-Ub FRET, acceptor:donor ratio, 45 min. inhibition, % at 10 µM. 140,000 compounds, 0.6% hits. AID 1347404, 2020; in the data active means inhibition above about 25%
Target sequence (P62877 whole entry, looked up): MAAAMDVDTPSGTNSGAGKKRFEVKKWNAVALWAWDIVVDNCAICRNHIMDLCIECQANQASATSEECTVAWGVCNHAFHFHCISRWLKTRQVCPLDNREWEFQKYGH
Target sequence (Q13616 whole entry, looked up): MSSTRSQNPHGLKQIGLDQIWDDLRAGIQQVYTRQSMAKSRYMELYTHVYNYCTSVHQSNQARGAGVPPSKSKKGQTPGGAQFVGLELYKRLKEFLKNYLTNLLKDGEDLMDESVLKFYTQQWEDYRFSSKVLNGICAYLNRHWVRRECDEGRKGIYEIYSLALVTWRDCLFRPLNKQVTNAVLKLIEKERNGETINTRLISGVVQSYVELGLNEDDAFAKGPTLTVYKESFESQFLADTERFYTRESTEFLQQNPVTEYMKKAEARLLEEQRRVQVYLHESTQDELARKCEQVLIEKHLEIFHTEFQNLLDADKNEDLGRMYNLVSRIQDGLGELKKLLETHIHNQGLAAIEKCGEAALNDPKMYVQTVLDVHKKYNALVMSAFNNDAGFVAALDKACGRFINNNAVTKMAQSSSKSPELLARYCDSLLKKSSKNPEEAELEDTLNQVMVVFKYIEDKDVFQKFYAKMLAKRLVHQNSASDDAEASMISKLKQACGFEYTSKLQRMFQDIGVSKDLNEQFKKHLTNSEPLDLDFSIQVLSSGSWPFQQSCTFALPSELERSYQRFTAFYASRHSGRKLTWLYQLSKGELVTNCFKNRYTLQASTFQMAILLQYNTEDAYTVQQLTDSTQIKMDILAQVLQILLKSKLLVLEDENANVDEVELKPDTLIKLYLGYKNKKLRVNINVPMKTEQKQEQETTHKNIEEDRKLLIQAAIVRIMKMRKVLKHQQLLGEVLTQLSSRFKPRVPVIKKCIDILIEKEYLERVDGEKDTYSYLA
Hits are given with their value; . = inactive. Only a selection was taken, and hits are over-represented in it overall.

SMILES	ROC1-CUL1 inh
CCc1ccc(N2NC(=O)/C(=C/c3cccc(Br)c3)C2=O)cc1	39.9
Cc1ccc(C)n1-c1cc(C(=O)O)ccc1Cl	101
O=C1SC(SCc2ccccc2Cl)=N/C1=C\c1ccco1	.
CCOC(=O)c1ccc(N2NC(=O)/C(=C/c3cccc(OC(=O)c4cccs4)c3)C2=O)cc1	67
O=C1/C(=C/c2ccc(O)c(O)c2)Oc2ccccc21	96.9
CCCN1C(=O)/C(=C\c2ccco2)C(=O)N(c2ccccc2)C1=S	.
COc1ccc(/C=C2\C(=O)NN(c3ccc(F)cc3)C2=O)cc1	.
CC(c1ccccc1)n1c(CCO)nc2ccccc21 (stereo not given)	.
Cc1ccc(C(=O)Nc2cccc([N+](=O)[O-])c2)cc1[N+](=O)[O-]	.
CCCC(C(=O)O)N1C(=O)/C(=C/c2ccc(F)cc2)SC1=S (stereo not given)	.
O=C(N/N=C/c1cc([N+](=O)[O-])ccc1O)c1ccccn1	.
COC(=O)C1C(=O)N=C(SCC(=O)Nc2ccc(Br)cc2)C(C#N)C1c1ccccc1[N+](=O)[O-] (stereo not given)	.
Cc1ccc(C)c(NC(=O)CCn2nc(C)c3c(C)n(-c4ccccc4)nc3c2=O)c1	33.7
NC(=O)CC(C(=O)O)N1C(=O)/C(=C/c2cccc(Br)c2)SC1=S (stereo not given)	32.8
CCOC(=O)c1c(C)sc(-c2c(-c3ccc(OC)c(F)c3)[nH]c3c2c(=O)[nH]c(=O)n3C)c1O	32.0
O=C(Cn1nnnc1CN1CCCC1)NCCC1COc2ccccc2O1 (stereo not given)	.
Cc1ccc(-c2ccccc2)n1-c1ccc(Cl)c(C(=O)O)c1	.
CCC(=O)N1CCC(C(=O)Nc2cccc(-c3cccc(Cl)c3)c2)CC1	.
O=C1CCCc2c1c1cccc3c1n2CCC3	.
Cc1ccc(C(=O)N2CCN(c3c(N)cccc3Cl)CC2)cc1	.
CCOc1cc(/C=C2/N=C(c3ccc(Br)cc3)OC2=O)ccc1OC(=O)CC	.
CC(=O)OCC1OC(COc2ccc(C(=O)c3cscn3)c(O)c2)C(OC(C)=O)C(OC(C)=O)C1OC(C)=O (stereo not given)	.
O=C1NN(c2cccc(Br)c2)C(=O)/C1=C\c1ccc(-c2ccc(C(=O)O)cc2)o1	60
Cc1c(C(=O)O)cccc1-n1c(C)cc(/C=N/NC(=O)c2cc3ccccc3o2)c1C	.
CCOc1ccccc1NC(=O)C1CC1	.
SMILES	ROC1-CUL1 inh
COC(=O)N1C(C)SC2(N1C(=O)OC)C(C)(C)C(=O)C2(C)C (stereo not given)	.
CCOC(=O)C1(C)CC(=Nc2ccc(C(=O)O)cc2)C(=O)N1c1ccc(C(=O)O)cc1 (stereo not given)	.
COc1ccc(-c2c(C)nn3c4c(nnc23)C(=O)CC(C)(C)C4)cc1	.
O=C1NN(c2ccc(Cl)c(Cl)c2)C(=O)/C1=C/c1cccc(OC(=O)c2cccs2)c1	.
CC(=O)c1[nH]c2ccccc2c1C(C)=O	.
COc1cc(Cl)c(C)cc1NC(=O)CSc1ncc(S(=O)(=O)c2ccc(C(C)(C)C)cc2)c(=O)[nH]1	53
COc1ccc(CC(=O)Nc2nc3c(s2)CCCC3)cc1	.
CCOC(=O)c1c(NC(=O)c2ccc(C)cc2)sc2c1CCCCC2	.
CCOc1ccccc1/C=C1\SC(=Nc2cccc(Cl)c2C)NC1=O	26
CCc1cccc(CC)c1NC(=O)C(=O)N/N=C/c1ccc(Cl)c(Cl)c1	.
O=C(O)c1cccc2c1-c1ccccc1C2=O	.
COc1cc(/C=C2/C(=O)NN(c3ccc(F)cc3)C2=O)cc(Cl)c1O	.
CC(=O)Nc1nnc(SCc2ccccc2Cl)s1	.
Cn1c(=O)c2c(nc(SCC(=O)Nc3ccc(OC(F)(F)Cl)cc3)n2Cc2ccccc2Cl)n(C)c1=O	.
COc1ccc(Cc2nnc(SCC(=O)Nc3ccc(Br)cc3)n2C)cc1	.
O=c1oc2c(Cl)cc(Cl)cc2cc1-c1nc(-c2cccs2)cs1	.
CCOc1ccc(/C=C2\SC(=Nc3ccc(F)cc3)NC2=O)cc1OC	.
Cc1ccc(N2NC(=O)/C(=C/c3ccc(N(C)CCC(C)C)cc3)C2=O)cc1C	.
Cc1ccc(C)n1-c1ccc(C(N)=O)cc1	.
CC1(C)CC(=O)c2cc(NC(=O)c3ccccc3Cl)c(=O)oc2C1	.
COc1ccc(-c2cc(=O)n(-c3ccccc3)[nH]2)cc1OC	.
COc1ccccc1C(c1c(C)[nH]n(-c2ccccc2)c1=O)c1c(C)[nH]n(-c2ccccc2)c1=O	26.8
Cc1ccccc1OC(C)C(=O)Nc1ccccc1NC(=O)C(C)Oc1ccccc1C (stereo not given)	.
CN(C)c1ccc(/C=C/c2nc(=O)c3ccccc3o2)cc1	.
CC(=O)c1ccc(NC(=O)CSc2nnc(-c3ccc(Cl)cc3)o2)cc1	.
CCc1ccc(N2NC(=O)/C(=C/c3ccc(OC(=O)c4cccs4)c(OC)c3)C2=O)cc1	.

Screening results as filed in PubChem BioAssay.
